Data published in PubChem BioAssay AID2561 (National Center for Advancing Translational Sciences (NCATS), 2010).
“And” between values parts separate entries of the source, which are not always exact repeats. Identical values can stand only once. Results filed as inconclusive are left out. Values without a mark were called inactive. The source made the active and inactive calls. Calls follow the shape of the dose curve; as a rule, active = well fitted inhibition curve with a large enough effect; inconclusive = small, poorly fitted or top-dose-only effect, or effect the other way; inactive = flat fitted curve, though single readings scatter.

The compounds below were run against Pyruvate kinase (Leishmania mexicana) (UniProt Q27686) (assay: Confirmation Assay for Inhibitors of Leishmania Mexicana Pyruvate Kinase (LmPK): for Probe SAR). Details: purified LmPK, ATP generation, Kinase-Glo luminescence; series mostly up to 57.5 µM; activity change, negative = inhibition: at the top concentration.
Sequence of Pyruvate kinase (Leishmania mexicana) (Q27686 whole entry, looked up): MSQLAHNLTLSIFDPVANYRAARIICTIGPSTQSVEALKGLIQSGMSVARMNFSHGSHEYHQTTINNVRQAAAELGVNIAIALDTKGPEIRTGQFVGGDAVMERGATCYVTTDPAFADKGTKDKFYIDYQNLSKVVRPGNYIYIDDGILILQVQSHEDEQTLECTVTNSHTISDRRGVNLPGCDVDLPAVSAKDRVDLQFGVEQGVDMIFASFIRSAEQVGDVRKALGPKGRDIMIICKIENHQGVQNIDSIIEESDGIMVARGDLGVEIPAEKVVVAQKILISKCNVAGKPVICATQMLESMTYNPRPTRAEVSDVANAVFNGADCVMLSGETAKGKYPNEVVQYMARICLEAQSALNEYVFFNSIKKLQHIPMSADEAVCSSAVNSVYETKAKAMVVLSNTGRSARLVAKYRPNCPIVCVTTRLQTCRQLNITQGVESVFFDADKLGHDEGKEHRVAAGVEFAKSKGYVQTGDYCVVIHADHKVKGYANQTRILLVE
Summary of the method: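 Purified L. mexicana pyruvate kinase (0.1 nM) with 0.5 mM PEP and 0.1 mM ADP in pH 7.2 imidazole buffer, 1 h at RT. ATP formed measured by Kinase-Glo luminescence; normalized to uninhibited and no-enzyme wells.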
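For activity change, negative = inhibition in this document: plate controls were uninhibited enzyme for no effect and no enzyme wells for full effect.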
Potency is read from the fitted curve at half-maximal effect.

| Compound | activity change, negative = inhibition [%] | Potency |
| --- | --- | --- |
| Cc1ccc(Nc2c(-c3ccc(C)s3)nc3ccccn23)cc1 | -1.99 |  |
| CC(C)(C)c1ccc(SC2=NS(=O)(=O)c3ccccc32)cc1 |  | 3.26 µM (active) |
| Cc1cccc(NS(=O)(=O)c2ccc3c(c2)CCC(=O)N3)c1 | -10.1 |  |
| Cc1cc(N2C(=O)c3ccccc3C2=O)n[nH]1 | 10.3 |  |
| COc1ccc(OC2=NS(=O)(=O)c3ccccc32)cc1 |  | 4.31 µM (active) |
| O=C1c2ccccc2C(=O)N1c1cnc2ccccc2c1 | 9.24 |  |
| O=S1(=O)N=C(Oc2ccc(-c3ccccc3)cc2)c2ccccc21 |  | 4.11 µM (active) |
| CCCCN1C(=O)c2ccccc2C1=O | -2.93 |  |
| O=S1(=O)N=C(Sc2cc(C(F)(F)F)cc(C(F)(F)F)c2)c2ccccc21 |  | 2.91 µM (active) |
| Cc1ccc(N2C(=O)c3ccccc3C2=O)c(C)c1 | 8.62 |  |
| O=C1NS(=O)(=O)c2ccccc21 |  | inactive |
| Cc1ccc(NS(=O)(=O)c2cc3c(cc2-c2ccsc2)NC(=O)CO3)cc1C | 1.92 |  |
| O=S1(=O)N=C(Oc2ccccc2C(F)(F)F)c2ccccc21 |  | 6.51 µM (active) |
| CN(C)c1cccc(S(=O)(=O)N2CCN(S(=O)(=O)c3ccc4c(c3)OCCO4)CC2)c1 | -6.38 |  |
| COc1ccc(NS(=O)(=O)c2ccc3c(c2)CCC(=O)N3)cc1 | 8.64 |  |
| Nc1ccc2c(c1)C(=O)NS2(=O)=O | 2.28 |  |
| O=C1c2ccccc2C(=O)N1c1ccc2ncccc2c1 | 6.91 |  |
| CCOc1ccc2[nH]c(C3C(=O)c4ccccc4C3=O)cc(=O)c2c1 | -13.9 |  |
| O=C1c2ccccc2C(=O)N1Cc1cccnc1 | -2.71 |  |
| O=C1c2ccccc2C(=O)N1c1ncccc1O | 5.08 |  |
| COc1ccccc1OC1=NS(=O)(=O)c2ccccc21 |  | 4.31 µM (active) |
| Cc1ccc(NS(=O)(=O)c2ccc(-c3ccccc3)cc2)cc1C | -0.78 |  |
| O=C1c2ccccc2C(=O)C1c1nccc2ccccc12 |  | 18.3 µM (active) |
| O=C1c2ccccc2C(=O)N1Cc1ccncc1 | -15.4 |  |
| O=C(O)c1ccccc1SC1=NS(=O)(=O)c2ccccc21 |  | 4.61 µM (active) and 8.91 µM (active) |
| Cc1ccc(-c2nc3cccc(C)n3c2Nc2ccc(F)cc2)o1 | 7.79 |  |
| Cc1cc(C)c2[nH]c(C3C(=O)c4ccccc4C3=O)cc(=O)c2c1 | -9.19 |  |
| O=C1CCc2cc(S(=O)(=O)Nc3cccc(-c4ccccc4)c3)ccc2N1 | 15 |  |
| O=C1c2ccccc2C(=O)N1c1cccnc1 | 15.6 |  |
| O=C1NS(=O)(=O)c2cc(Br)ccc21 | 1.61 |  |
